# Source: PubChem BioAssay (University of Kansas High Throughput Screening Laboratory)
# Pf apPOL block – Pf-apPOL DNA polymerase inhibition; inhibition, % at 10 µM; 210,000 compounds, 0.25% hits; Recombinant Pf-apPOL, molecular beacon fluorescence, 1.5 h
# mHTT-CaM PPI inh – inhibitors of human mutant huntingtin-calmodulin interaction | P42858 | AlphaScreen His-mHTT/GST-CaM binding, luminescence | inhibition, % at 15 µM | 190,000 compounds, 3.6% hits | AID 1671202;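 also: 0% = both proteins with DMSO and 100% = one protein alone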
# Starred values were filed as active, the others as inactive; i = inactive; · = no result given; + = active, no number. Sampled rows, rich in hits. Any-hit rate of the full collection: about 3.5%. Rule as the data show it: active = inhibition above about 50%; inactive = the rest.
SMILES,Pf apPOL block,mHTT-CaM PPI inh
CCN(CCC#N)c1ccccc1,-4.1,-4.4
CCOc1ccc(CN2CCc3nc(N4CCN(CC)CC4)ncc3C2)cc1OCC,-4.5,20.0
N#Cc1cccc(S(=O)(=O)NCCC2CCN(C(=O)c3ccc(F)cc3)CC2)c1,-2.4,29.4
CCc1cccc(N2C=C(C#N)S(=O)(=O)c3ccc(F)cc32)c1,2.5,-5.1
COc1ccc(-c2cn(-c3cccc(Br)c3)c(=O)[nH]2)cc1,-0.1,26.0
OC(CN1CCNCC1)Cn1c2ccccc2c2cc(Br)ccc21 (centres undefined),-2.1,50.7*
O=C(Cn1cnc2ccccc2c1=O)Nc1ccc(S(=O)(=O)Nc2nccs2)cc1,-11.8,-0.4
COc1cc(/C=C2/C(=O)N(c3ccccc3)N=C2C)cc([N+](=O)[O-])c1O,1.3,57.0*
CCCCC[C@@H](C)N1C[C@@H](COCc2ccccc2)Oc2cc(N3CC[C@H](O)C3)ccc2S1(=O)=O,-3.3,89.7*
COc1cccc(CCNC2CC(=O)N(c3ccc(NC(C)=O)cc3)C2=O)c1 (centres undefined),-5.8,4.4
CSc1cccc(NC(=O)N2CC3CCCN3c3ccccc32)c1 (centres undefined),-2.1,80.6*
CC(C)(C)c1cc(C2=C(N3CCOCC3)C(=O)c3ccccc3C2=O)cc(C(C)(C)C)c1O,-2.3,85.8*
CCOc1ccc(S(=O)(=O)N=C2C=C(Nc3ccc(O)cc3)C(=O)c3ccccc32)cc1,-0.2,94.0*
CCOc1ccc(CN2CCc3nc(Nc4ccc5c(c4)OCO5)ncc3C2)cc1OC,2.4,31.2
CN(C)CCCN1C(=O)C(=O)C(=C(O)c2ccc(F)cc2)C1c1cccs1 (centres undefined),-9.2,-4.3
CCO/C=C1\c2cc([N+](=O)[O-])ccc2-c2c1cc([N+](=O)[O-])cc2[N+](=O)[O-],-5.4,74.0*
Cc1ccc(NC2=C(n3nnc4ccccc43)C(=O)c3ccccc3C2=O)cc1,3.4,52.0*
Cc1ccnc(N2CCC(C(=O)NC(C)Cc3ccco3)CC2)n1 (centres undefined),-2.0,-7.0
Cc1ccc(CCNS(=O)(=O)c2ccc3nc(-c4ccccc4)[nH]c3c2)cc1,-6.7,15.0
NCCCNC(=O)c1c(O)c2cccc3c2n(c1=O)CC3,5.8,6.0
COc1ccccc1C1CC(c2ccc(Br)cc2)=NN1C(=O)c1cccnc1 (centres undefined),-3.4,53.0*
O=C1NC(=O)c2c(NC(=O)c3coc4ccccc4c3=O)cccc21,2.2,3.0
COc1ccc2cc(C(=O)NC(C)=O)c(=Nc3ccc(C(F)(F)F)cc3)oc2c1,66.4*,3.0
CC(=O)C1=C(C)NC(SCC(=O)c2ccccc2)=C(C#N)C1c1ccccc1Cl (centres undefined),-2.7,-57.2
COc1ccc(/C=C2/C(=O)N(c3ccccc3)N=C2C)cc1Br,1.9,20.0
SMILES,Pf apPOL block,mHTT-CaM PPI inh
O=C(CN1C(=O)S/C(=C\c2c(Cl)cccc2Cl)C1=O)Nc1cc([N+](=O)[O-])ccc1O,-19.1,61.0*
COc1ccc(OC)c(NC(=O)CCN2CCCC2)c1,-1.1,4.9
COc1ccc(/C=C2/C(=N)N3C(c4ccccc4)=CSC3=NC2=O)cc1Br,4.9,10.0
O=C(CC1CCCCC1)N1CCCC(c2nc(-c3ccncc3)n[nH]2)C1 (centres undefined),-8.7,40.7
CCC(=O)N1CCc2c(c(C(=O)NCc3ccccc3)nn2C)C1,-4.9,-6.0
CCOc1ccc2c(c1)C(=O)c1cc(OCC(=O)O)ccc1-2,-0.8,2.0
Cc1ccc(C)c(N2CCN(C(=O)C3c4ccccc4CCN3C(=O)C3CC3)CC2)c1 (centres undefined),-1.5,56.9*
CC(N=Cc1ccc(N(C)C)cc1)C12CC3CC(CC(C3)C1)C2 (centres undefined),-9.8,13.0
CN(C)c1ccc(C(=O)N2CCCC(COc3cccc(C(=O)NC4CC4)c3)C2)cc1 (centres undefined),-2.5,13.6
COc1cccc(CSc2nc(C)cc(=O)n2C)c1,-1.6,-0.6
COc1ccc(C(NC(C)=O)c2cc(Cl)c3cccnc3c2O)cc1 (centres undefined),6.8,100.0*
Cc1ccc(S(=O)(=O)N2CCC(=O)N(CCOCc3cccc(C(F)(F)F)c3)CC2)cc1,-1.4,7.4
CC1=NOC(=O)/C1=C/c1ccc(OCc2ccc(F)cc2)c(Cl)c1,-4.4,-6.0
CC12CC(NC(=O)N1Cc1ccccc1)c1cc(Br)ccc1O2 (centres undefined),3.0,10.0
Cc1ccc(Cl)cc1N1CCN(C(=O)c2noc3c2CCCC3)CC1,-3.4,95.9*
Cc1ccc(C)c(S(=O)(=O)N=C2C=C(Nc3ccccc3)C(=O)c3ccccc32)c1,-3.1,89.0*
Cc1ccc(C)c(N2CCN(C(=O)C3CCN(c4ccncc4)CC3)CC2)c1,-2.7,0.2
COc1ccc(N2COc3ccc(OC)cc3C2)cc1,-2.0,53.0*
O=S(=O)(c1ccc2c(c1)OCCO2)N1CCN(c2ccc(F)cc2)CC1,-4.6,2.4
COc1ccc(CCN2CC(C(=O)NCc3ccc(C(C)C)cc3)CC2=O)cc1OC (centres undefined),-1.5,22.3
CCOc1ccc(/C=C2\C(=O)Nc3ccc(Cl)cc32)cc1,-4.1,25.0
CCOc1ccc(-n2c(SC(CC)C(=O)NCCOC)nc3n[nH]c(C)c3c2=N)cc1 (centres undefined),-4.2,36.0
COc1ccc(CNc2ccc([N+](=O)[O-])cc2C)c(OC)c1C,-6.4,1.4
N#CC1=C(N)SC(N)=C(C#N)C1c1ccc(Cl)c([N+](=O)[O-])c1,-5.1,77.0*
O=C(Nc1c2c(nn1-c1ccc(F)cc1)CS(=O)(=O)C2)c1cccs1,-3.7,3.0
SMILES,Pf apPOL block,mHTT-CaM PPI inh
COc1ccc(Cl)cc1NC(=O)CN1CCc2ccccc2C1C(=O)N1CCCCC1 (centres undefined),-4.0,64.2*
Cc1cc2n(n1)CCCN2C(=O)CCC(=O)N1CCN(c2cc(Cl)ccc2C)CC1,-0.3,87.2*
COc1ccc(/C=C2/C(=O)N(c3ccc(Cl)c(Cl)c3)N=C2C)cc1Br,1.4,0.0
COc1nccnc1N1CCC(NC(=O)Cc2ccsc2)C1 (centres undefined),0.3,3.7
CCC(=O)NC(c1ccccc1OC)c1cc(Cl)c2cccnc2c1O (centres undefined),2.4,87.0*
COCCN1C(=O)C2(SCCN2C(=O)c2ccc(OC)cc2)c2ccccc21 (centres undefined),-2.1,21.8
Cc1nc2ccc3nc(NC(=O)c4ccccc4[N+](=O)[O-])sc3c2s1,2.9,29.9
COC(=O)c1sccc1NN=C(C#N)C(=O)c1ccc(Cl)cc1,-1.3,·
CC(C)(C)NCC(O)COc1ccc(C23CC4CC(CC(C4)C2)C3)cc1 (centres undefined),-0.1,100.3*
CCOc1ccc(CN2C(=O)CCC2(C)C(=O)NCCOC)cc1 (centres undefined),1.5,1.8
O=C(Cc1csc(NC(=O)c2cnccn2)n1)Nc1ccc(-n2cccn2)cc1,-6.5,97.4*
Cc1ccc2nc(/C(C#N)=C/c3ccc(F)cc3)[nH]c2c1,3.9,-22.4
CC(C)CC(=O)N1CCN(c2cccc(Br)c2)C(=O)C1C (centres undefined),-1.6,-1.1
COc1ccc(C2/C=C\CN(S(=O)(=O)c3ccc4ccccc4c3)CC(=O)N2Cc2ccc(F)cc2)cc1 (centres undefined),-5.5,16.6
O=[N+]([O-])c1cc(C(F)(F)F)cc([N+](=O)[O-])c1NCCCn1ccnc1,-4.2,·
COCCNC(=O)c1cc2ccncc2[nH]1,-7.9,3.0
O=C(NC1CC1)c1ccc2c(c1)CC(=O)N2Cc1ccccc1,-4.8,-5.1
COc1ccc(-n2nc(C(C)(C)C)cc2NC(=O)C2CCC2)cc1,-4.8,1.2
CC(CCC(=O)O)C1CCC2C3CC(O)C4CC(O)CCC4(C)C3CCC12C (centres undefined),-8.9,19.0
CCOc1c(OC)cccc1C1C(C#N)=C(N)Oc2n[nH]c(-c3ccccn3)c21 (centres undefined),-14.7,29.0
CCOC(=O)c1ccccc1NC(=O)N1CCC2(CC1)Nc1cc(F)ccc1-n1cccc12,-2.9,50.2*
COc1cccc(C=C2Oc3c(ccc4c3CN(Cc3ccccn3)CO4)C2=O)c1,-32.9,99.3*
